About 4,900 (1.5%) of roughly 330,000 compounds were called active.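 The calls were made as follows: active = inhibition above the mean inhibition across the screen plus 3 SD (cut at about 25% in these data); inactive = the rest.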 Shown is part of a subset that was picked to be rich in actives.

In this test the target is Platelet-activating factor acetylhydrolase (Homo sapiens) (UniProt Q13093). In words: inhibition of plasma PAF acetylhydrolase – biochemical, fluorescence polarization, human, primary screen (AID 463082).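 Also: inhibitors block binding of the rhodamine activity-based probe so polarization drops; 0% = enzyme with DMSO and 100% = wells lacking pPAFAH.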 The conditions noted are these: recombinant pPAFAH, FP-rhodamine probe fluorescence polarization; at 3.39 µM; stronger effect = higher value. Background: Fluorescence polarisation rises when a labelled molecule tumbles more slowly, as on binding a larger partner.
Platelet-activating factor acetylhydrolase (Homo sapiens), sequence (Q13093 whole entry, looked up): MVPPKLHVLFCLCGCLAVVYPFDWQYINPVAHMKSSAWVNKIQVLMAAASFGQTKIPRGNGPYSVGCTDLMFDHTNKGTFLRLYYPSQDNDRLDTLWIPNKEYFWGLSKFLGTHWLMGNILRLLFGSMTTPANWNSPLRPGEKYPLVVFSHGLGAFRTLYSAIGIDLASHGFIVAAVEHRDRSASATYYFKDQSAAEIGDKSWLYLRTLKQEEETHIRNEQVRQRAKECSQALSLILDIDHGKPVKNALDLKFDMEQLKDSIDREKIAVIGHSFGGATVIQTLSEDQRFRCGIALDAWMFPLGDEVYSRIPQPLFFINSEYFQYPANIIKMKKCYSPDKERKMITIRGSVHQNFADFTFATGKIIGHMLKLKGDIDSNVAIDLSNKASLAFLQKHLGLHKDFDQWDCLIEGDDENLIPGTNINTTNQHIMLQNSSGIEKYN
Consider `Cc1ccccc1OCC(=O)NNC(=O)c1cc(S(=O)(=O)N(C)C)ccc1N1CCCC1`, for which the inhibition was -0.66% (inactive).
With `COC(=O)c1c(NC(=O)CCN2CCOCC2)sc2c1CCCC2`, the inhibition is 7.3% (inactive).
Take `CCCCN1C(=O)CCC(C(=O)O)C1c1ccc(OC)cc1` (stereo not drawn): the inhibition was 2.74% (inactive).
Regarding `Cc1cc(C)c(-c2c(O)c3ccccc3n(C)c2=O)c(C)c1`, the inhibition was -0.19% (inactive).
In the case of `O=c1[nH]cnc2c1c(-c1ccccc1)cn2-c1ccc(F)cc1` it was 29.6% (active).
As for `COc1ccc(C2=NN(c3nc4ccccc4s3)C(=O)C2)cc1`, the inhibition is 10.8% (inactive).
Consider `COc1ccccc1-n1c(-c2cc(-c3ccco3)[nH]n2)n[nH]c1=S`, for which the inhibition is 28.5% (active).
`CCC(=C/c1sc2ccc3ccccc3c2[n+]1C)/C=C1\Sc2ccc3ccccc3c2N1C`: the inhibition is 32.4% (active).
On to `CCc1cc2c(=O)c(-c3nc4ccccc4n3C)c(CCCC(=O)O)oc2cc1OC(=O)C(C)(C)C`, for which the inhibition is 3.51% (inactive).
Consider `CCOc1ccc(N/C(N)=N/c2nc(C)c(C)c(=O)[nH]2)cc1`, for which the inhibition is 5.08% (inactive).
Turning to `c1ccc(C2CCC(N3CCC(N4CCCCC4)CC3)CC2)cc1` (stereo not drawn), the inhibition was 4.58% (inactive).
As for `O=C(COC(=O)c1ccccc1F)Nc1cc(S(=O)(=O)N2CCOCC2)ccc1N1CCCC1`, the inhibition was 5.42% (inactive).
In the case of `C=C1c2cccc(OC)c2O[C@H](C(=O)OCC)[C@@H]1CCCCCC`, the inhibition is 9.96% (inactive).
`O=C(Nc1cccn(Cc2c(Cl)cccc2Cl)c1=O)c1ccc(Cl)cc1`: the inhibition was -3.34% (inactive).
As for `Cc1ccc(NC(=O)N2CCC(c3nc4c(nnn4Cc4c(F)cccc4Cl)c(=O)[nH]3)CC2)cc1`, the inhibition was 27.7% (active).
In the case of `Cc1cccc(C(=O)O)c1[N+](=O)[O-]`, the inhibition is 1.3% (inactive).
Regarding `COc1cccc(COC(=O)C2CCN(S(=O)(=O)c3cccs3)CC2)c1OC`, the inhibition was 0.21% (inactive).
As for `CCOc1ccc(NS(=O)(=O)c2ccc(C(=O)NCC(c3ccccc3OC)N3CCCC3)cc2)cc1` (stereo not drawn), the inhibition is 51.8% (active).
As for `O=C(CCN1CCN(c2ccccc2)CC1)NNC(=S)Nc1ccccc1`, the figure is 3.64% (inactive); as for `COc1ccc(Cl)cc1NC(=O)COC(=O)C(CC(C)C)N1C(=O)C2CC=CCC2C1=O` (stereo not drawn), -2.85% (inactive).
In the case of `O=C(O)c1cc2c(cc1NC(=O)c1c(F)cccc1Cl)OCCCO2` it was -0.94% (inactive); in that of `CCCc1cc(=O)[nH]c(SCC(=O)c2c(N)n(CC(C)C)c(=O)n(C)c2=O)n1`, 0.06% (inactive).
As for `O=c1ccc2c(-c3ccccc3S(=O)(=O)O)c3ccc(O)c(O)c3oc-2c1O`, the figure is 70% (active).
On to `CC1C(=O)Nc2ccc(S(=O)(=O)N3CCN(c4ccccc4F)CC3)cc2NC1=O` (stereo not drawn), for which the inhibition is 7.62% (inactive).
Turning to `COc1ccc(/C=C/C(=O)c2ccc(NS(=O)(=O)c3ccc(C)cc3)cc2)cc1O`, the inhibition is 23.6% (inactive).
`COc1cccc(CNc2nc(C(F)(F)F)nc3ccccc23)c1`: the inhibition is 2.55% (inactive).
Take `CCc1ccc(CN(C)C(=O)CCc2nnc(-c3ccc(-c4ccccc4)cc3)o2)nc1`: the inhibition was 61.6% (active).
Regarding `O=C(CO/N=C/c1ccccc1O)NNC(=O)c1ccccc1Cl`, the inhibition was 0.6% (inactive).
With `COCC(C)NC(=O)c1ccc(Cl)c(Cl)c1` (stereo not drawn), the inhibition is 4.84% (inactive).
On to `CC(Nc1nc(C(F)(F)F)nc2ccccc12)c1cccs1` (stereo not drawn), for which the inhibition was 28.4% (active).
For `Cc1cc(C)c(C(=O)CSc2nc(C)cc(=O)[nH]2)c(C)c1`, the inhibition was 8.8% (inactive).
For the compound `CCC(=O)Nc1sc(C(=O)Nc2ccccc2)c(C)c1C(=O)OC`, the inhibition was 50.5% (active).
On to `O=C(COc1ccc(/C=N/NS(=O)(=O)c2ccccc2)cc1)NCCc1ccccc1`, for which the inhibition was 4.79% (inactive).
Regarding `COc1ccc(CN2CC(C(=O)NCCN3CCN(c4ccccc4F)CC3)CC2=O)cc1` (stereo not drawn), the inhibition is -3.16% (inactive).
As for `Cc1ccnc2nc(C(=O)Nc3nnc(-c4ccccc4)o3)nn12`, the figure is 8.88% (inactive); as for `O=C(COc1ccccc1)N1CCN=C1SCc1cccc(F)c1`, 4.42% (inactive).
Take `N#Cc1c(NC(=O)C2CCCO2)sc2c1CCCCC2` (stereo not drawn): the inhibition is -1.14% (inactive).
With `CCOc1ccc(S(=O)(=O)NCCC(=O)NCC2CCCO2)cc1` (stereo not drawn), the inhibition is -0.87% (inactive).
In the case of `c1ccc(CSc2nnc(-c3ccco3)c(-c3ccco3)n2)cc1`, the inhibition was 62% (active).
Take `CCOc1ccc(S(=O)(=O)Nc2ccc(C(=O)NCCCN3CCCC3=O)cc2)cc1`: the inhibition is -4.42% (inactive).
As for `Cc1cccc(C(=O)Nc2ccc(C(=O)/C=C/c3cccs3)cc2)c1`, the inhibition was -9.49% (inactive).
As for `C=CCNC(=O)C1CC2c3ccccc3C1c1ccccc12` (stereo not drawn), the inhibition was 3.92% (inactive).
On to `O=C(COC(=O)c1ccco1)NCc1ccc(Cl)cc1`, for which the inhibition was 0.66% (inactive).
As for `Cn1nc([N+](=O)[O-])nc1Sc1ccc(C(C)(C)C)cc1`, the figure is 8.17% (inactive); as for `O=C(CN1C(=O)NC2(CCCC2)C1=O)Nc1cc(C(F)(F)F)ccc1N1CCOCC1`, 6.53% (inactive); as for `O=C(CSc1ccc(-c2ccc(Br)cc2)nn1)NCC1CCCO1` (stereo not drawn), 3.46% (inactive).
For `COc1ccccc1OCCNC(=O)C(CCSC)NC(=O)COc1ccccc1` (stereo not drawn), the inhibition was 1.04% (inactive).
Turning to `COc1ccc(C(=O)/C=C/c2cccnc2)c(OC)c1`, the inhibition is -1.82% (inactive).
In the case of `Cc1ccc2nc(-c3ccc(SCC(=O)Nc4cc(C)on4)nc3)[nH]c2c1`, the inhibition was -7.51% (inactive).
Take `O=c1cc(CN2CCN(S(=O)(=O)/C=C/c3ccccc3)CC2)c2ccc(O)cc2o1`: the inhibition is 2.78% (inactive).
As for `Cc1cc(=O)oc2c1ccc1ccccc12`, the figure is 1.01% (inactive); as for `Cc1cc2nc(C(F)(F)F)cc(-c3cccs3)n2n1`, -3.12% (inactive).
Consider `O=C(OCCO)c1cc(Cl)c(C(=O)OCCO)cc1Cl`, for which the inhibition is 1.07% (inactive).
With `COC(=O)c1c(C)oc(C)c1S(=O)(=O)NCc1ccc(Cl)cc1`, the inhibition was -8.68% (inactive).
As to `Cc1ccc(NC(=O)Cc2nc(COC(=O)C(C)NS(=O)(=O)c3ccc(C)cc3)cs2)cc1` (stereo not drawn), the inhibition was 32.8% (active).
Turning to `Cc1ccc(C(=O)N/C(=C/c2cccs2)C(=O)NCC2CCCO2)cc1` (stereo not drawn), the inhibition is -4.31% (inactive).
On to `Cn1c(CCC(=O)OCC(=O)NCc2ccccc2Cl)nc(=O)c2ccccc21`, for which the inhibition is 1.56% (inactive).
As for `CCOc1ccc(OCC)c(-c2c(=O)n(OCc3ccc(Cl)cc3)c3ccccc3[n+]2[O-])c1`, the inhibition was 5.98% (inactive).
As for `COc1cccc(CNC(=O)CCC2CCCN(C(=O)c3ccoc3C)C2)c1` (stereo not drawn), the figure is 5.56% (inactive); as for `O=C(CN1CCN(c2cccc(Cl)c2)CC1)Nc1ccc(S(=O)(=O)N2CCOCC2)cc1`, 5.13% (inactive).
As for `C[C@H](NC(=O)c1ccccc1Cl)C(=O)OCCOc1cccc(Cl)c1`, the figure is 0.09% (inactive); as for `O=C1C=C(c2cccc(Cl)c2O)C[C@@H](c2ccc(F)cc2)C1`, 4.07% (inactive).
For the compound `OC(CNCC1CCCO1)Cn1c2ccc(Br)cc2c2cc(Br)ccc21` (stereo not drawn), the inhibition was 60% (active).
In the case of `CC(Oc1ccc(F)cc1F)C(=O)/C=C/N(C)C` (stereo not drawn), the inhibition is 0.46% (inactive).
As for `C/C=C/C(=O)OCc1csc(CC(=O)Nc2ccccc2C)n1`, the figure is -0.07% (inactive); as for `C[C@H](CO)N1C[C@H](C)[C@@H](CN(C)C(=O)Nc2ccc3c(c2)OCO3)Oc2c(cccc2N(C)C)C1=O`, 3.8% (inactive).
On to `CCC(=O)NC(=Nc1nc2ccccc2s1)NC(=O)CC`, for which the inhibition was 1.11% (inactive).
As for `COC(=O)c1ccc(C(NC(=O)OCc2ccccc2)/C(C)=C/[C@@H](C)C(=O)NCc2ccc(OC)c(OC)c2)cc1` (stereo partly drawn), the figure is 40.4% (active).
For the compound `COc1ccc(NC(=O)c2cc(-c3ccc(C)o3)nc3ccccc23)cc1`, the inhibition was 11.4% (inactive).
Regarding `C=CCN(N=Nc1cccc([N+](=O)[O-])c1)c1cccc([N+](=O)[O-])c1`, the inhibition was 9.93% (inactive).
With `C=CCN1C=C2C(=O)C(C)(OC(=O)CCc3ccccc3)C(=O)C=C2C=C1c1ccc(C#N)cc1` (stereo not drawn), the inhibition is 12.6% (inactive).
Turning to `CC(=O)Nc1ccc(S(=O)(=O)Nc2cccc(NC(=O)C(C)(C)C)c2)cc1`, the inhibition was 6.07% (inactive).
Take `NC(=O)NC(=O)CSc1nc2cc([N+](=O)[O-])ccc2n1-c1cccc(C(F)(F)F)c1`: the inhibition was 18.1% (inactive).
With `Cc1cccc(C)c1NC(=O)CCS(=O)(=O)c1cccc2nsnc12`, the inhibition is -6.43% (inactive).
In the case of `Cc1ccc(C(=O)N/C(=C\c2ccco2)C(=O)NC2CCS(=O)(=O)C2)cc1` (stereo not drawn), the inhibition is -1.45% (inactive).
For the compound `CC1(OC(=O)C2CCCC2)C(=O)C=C2C=C(c3ccc(C#N)cc3)OC=C2C1=O` (stereo not drawn), the inhibition was 52.5% (active).
Consider `CCCCN1C(=O)C(=O)N(CC(=O)Nc2cccc(C(C)=O)c2)C1=O`, for which the inhibition is -0.13% (inactive).
As for `O=C(Nc1ccc(F)cc1)N1CCN(c2ccc(F)cc2)CC1`, the inhibition was -4.2% (inactive).
Consider `Cn1cccc1/C=N/NC(=O)c1ccc(OC(F)(F)C(F)F)cc1`, for which the inhibition is 6.18% (inactive).
`Cc1nnc(SCC(=O)Nc2cccc(N)c2)n1-c1ccccc1`: the inhibition was 6.08% (inactive).
Regarding `O=C(COC(=O)Cc1ccc(F)cc1)Nc1cc(S(=O)(=O)N2CCOCC2)ccc1N1CCCC1`, the inhibition was 31% (active).
Take `CC(=O)Nc1ccc(S(=O)(=O)NC(C)C(=O)OCC(=O)NC2CCCC2)cc1` (stereo not drawn): the inhibition was -1.59% (inactive).
On to `CCCCn1c(N)c(N(CC)C(=O)c2ccccc2C(F)(F)F)c(=O)[nH]c1=O`, for which the inhibition is -0.54% (inactive).
In the case of `Cc1c(C)c2ccc(OCC(=O)N3CCC(C(=O)O)CC3)c(C)c2oc1=O` it was -1.32% (inactive).
For the compound `CCn1nc(C)c(NC(=O)/C=C/c2ccc(OC)c(COc3ccc(Br)cc3)c2)c1C`, the inhibition was 7.11% (inactive).
In the case of `NNC(=O)c1oc2nc(-c3ccccc3)cc(-c3ccco3)c2c1N`, the inhibition was 37.4% (active).
As for `Cc1ccc(S(=O)(=O)N2CCN(C(=O)COC(=O)CNC(=O)c3ccc(C(C)(C)C)cc3)CC2)c(C)c1`, the inhibition was 18% (inactive).
`O=C(Nc1cc(C(F)(F)F)ccc1Cl)c1cc2nc3c(c(C(F)(F)F)n2n1)CCCC3`: the inhibition was 8.15% (inactive).

In general, inhibition refers to the relative decrease from the control value, in per cent.
